{"source": "paper PMC4053984", "about": "“DNA binding specificities of the long zinc-finger recombination protein PRDM9”", "data": [{"biological_target": "PRDM9Cst (Mus musculus (CAST/EiJ))", "sequence (chain, as listed by the source)": "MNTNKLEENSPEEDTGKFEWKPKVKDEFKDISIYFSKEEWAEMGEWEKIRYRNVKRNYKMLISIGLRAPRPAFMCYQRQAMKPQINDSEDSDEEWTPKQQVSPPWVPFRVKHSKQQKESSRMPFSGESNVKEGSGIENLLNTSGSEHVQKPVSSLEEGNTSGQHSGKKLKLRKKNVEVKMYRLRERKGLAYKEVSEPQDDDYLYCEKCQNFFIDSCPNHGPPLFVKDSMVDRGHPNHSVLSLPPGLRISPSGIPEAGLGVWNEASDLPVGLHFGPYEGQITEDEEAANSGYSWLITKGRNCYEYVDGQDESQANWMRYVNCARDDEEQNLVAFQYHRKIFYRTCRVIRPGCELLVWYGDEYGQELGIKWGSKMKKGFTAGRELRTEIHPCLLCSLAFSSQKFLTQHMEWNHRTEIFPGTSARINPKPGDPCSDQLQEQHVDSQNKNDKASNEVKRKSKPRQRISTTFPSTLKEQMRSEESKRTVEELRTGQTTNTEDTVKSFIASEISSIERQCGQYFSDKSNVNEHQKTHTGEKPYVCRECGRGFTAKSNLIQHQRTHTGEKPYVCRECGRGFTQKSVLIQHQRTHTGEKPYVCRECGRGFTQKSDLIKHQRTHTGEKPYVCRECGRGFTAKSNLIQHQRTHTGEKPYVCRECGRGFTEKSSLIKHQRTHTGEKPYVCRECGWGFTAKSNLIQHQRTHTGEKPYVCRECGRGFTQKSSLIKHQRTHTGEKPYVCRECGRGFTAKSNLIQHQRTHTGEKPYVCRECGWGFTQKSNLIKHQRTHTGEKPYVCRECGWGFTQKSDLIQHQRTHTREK", "experiment": "competition EMSA; competition against biotin-labeled 75-bp Hlx1 B6 oligo; 10 mM Tris pH 7.5, 50 mM KCl, 1 mM DTT, 50 ng/ul poly(dI/dC), 0.05% NP-40, crude E. coli extract 3 ul in 20 ul; 1 h with unlabeled competitor, then 4 h with biotin-labeled 75-bp Hlx1; temperature not stated; high values mean tight binding", "settings": "tags: N-terminal His tag (pBAD/HisB); dsDNA, one strand shown", "values": [{"sequence": "ATAGTGTGCAGACTTGGACCCTGCCCTTTATTT", "binding signal": "0.05 Bmut (0 = wild type, -1 = scrambled)"}, {"sequence": "ATAGTGTGCAGGCTTGGACCCTGCCCTTTCTTT", "binding signal": "-0.1 Bmut (0 = wild type, -1 = scrambled)"}, {"sequence": "ATAGTGTGCAGACTTGGACCCTTCCCTTTCTTT", "binding signal": "-0.3 Bmut (0 = wild type, -1 = scrambled)"}, {"sequence": "ATAGTGTGCAGACTTGGAGCCTGCCCTTTCTTT", "binding signal": "-0.5 Bmut (0 = wild type, -1 = scrambled)"}, {"sequence": "ATCGTGTGCAGACTTGGACCCTGCCCTTTCTTT", "binding signal": "-0.1 Bmut (0 = wild type, -1 = scrambled)"}, {"sequence": "ATAGTGTGCAGACTTGGACCGTGCCCTTTCTTT", "binding signal": "0.06 Bmut (0 = wild type, -1 = scrambled)"}, {"sequence": "ATAGTGTGCAGACTTGGACCCTGCCCATTCTTT", "binding signal": "0.09 Bmut (0 = wild type, -1 = scrambled)"}, {"sequence": "ATAGTGTGCAGACTTGGACACTGCCCTTTCTTT", "binding signal": "-0 Bmut (0 = wild type, -1 = scrambled)"}, {"sequence": "ATAGTGTGCAGACTTGGACCCTGCCCTTTCTTA", "binding signal": "0.13 Bmut (0 = wild type, -1 = scrambled)"}, {"sequence": "ATAGTGTGCAGACTTGGACCCTGCCTTTTCTTT", "binding signal": "0.15 Bmut (0 = wild type, -1 = scrambled)"}, {"sequence": "ATAGTGTGCAGACTTGGACCCTGTCCTTTCTTT", "binding signal": "0.02 Bmut (0 = wild type, -1 = scrambled)"}, {"sequence": "ATAGTGTGCAGACTTGGACCCTGCCCTATCTTT", "binding signal": "0.13 Bmut (0 = wild type, -1 = scrambled)"}, {"sequence": "ATAGTGTGCAGACTTGGACCCAGCCCTTTCTTT", "binding signal": "0.01 Bmut (0 = wild type, -1 = scrambled)"}, {"sequence": "ATAGCGTGCAGACTTGGACCCTGCCCTTTCTTT", "binding signal": "-0.5 Bmut (0 = wild type, -1 = scrambled)"}, {"sequence": "ATAGTGTGCAGACTTGGACCCTGCCCTTTCCTT", "binding signal": "0.12 Bmut (0 = wild type, -1 = scrambled)"}, {"sequence": "ATAGTGTGCAGATTTGGACCCTGCCCTTTCTTT", "binding signal": "0.1 Bmut (0 = wild type, -1 = scrambled)"}, {"sequence": "ATAGTGTGCAGACTTGGACCCTGCACTTTCTTT", "binding signal": "-0.1 Bmut (0 = wild type, -1 = scrambled)"}, {"sequence": "ATAGTGTGCAGACTTGGACCCTGCCCTTTCTCT", "binding signal": "0.13 Bmut (0 = wild type, -1 = scrambled)"}, {"sequence": "ATACTGTGCAGACTTGGACCCTGCCCTTTCTTT", "binding signal": "-0.1 Bmut (0 = wild type, -1 = scrambled)"}, {"sequence": "ATAGTGTGCAGACTTGGACCTTGCCCTTTCTTT", "binding signal": "0.06 Bmut (0 = wild type, -1 = scrambled)"}, {"sequence": "ATAATGTGCAGACTTGGACCCTGCCCTTTCTTT", "binding signal": "-0.4 Bmut (0 = wild type, -1 = scrambled)"}, {"sequence": "AAAGTGTGCAGACTTGGACCCTGCCCTTTCTTT", "binding signal": "0 Bmut (0 = wild type, -1 = scrambled)"}, {"sequence": "ATAGTGTGCAGACTTGGACGCTGCCCTTTCTTT", "binding signal": "-0.1 Bmut (0 = wild type, -1 = scrambled)"}, {"sequence": "ATAGTGTGCAGACTTGGACCCTGCCGTTTCTTT", "binding signal": "0.04 Bmut (0 = wild type, -1 = scrambled)"}, {"sequence": "ATAGTGTGCAGACTTGGCCCCTGCCCTTTCTTT", "binding signal": "-0.9 Bmut (0 = wild type, -1 = scrambled)"}, {"sequence": "ATAGTGTGCAGACTTGGACCCTGCCCTGTCTTT", "binding signal": "0.01 Bmut (0 = wild type, -1 = scrambled)"}, {"sequence": "ATAGTGTGCAGACTTGGACCCTGCCCTTACTTT", "binding signal": "-0.1 Bmut (0 = wild type, -1 = scrambled)"}, {"sequence": "ATAGTGTGCAGACTTAGACCCTGCCCTTTCTTT", "binding signal": "-0.1 Bmut (0 = wild type, -1 = scrambled)"}, {"sequence": "ATAGTGTGCAGACATGGACCCTGCCCTTTCTTT", "binding signal": "-0.7 Bmut (0 = wild type, -1 = scrambled)"}, {"sequence": "ATAGTGTGCAGACTTGGACCCTGCCCTTTTTTT", "binding signal": "0.11 Bmut (0 = wild type, -1 = scrambled)"}, {"sequence": "ATAGTGTGCAGACTTGGACCCTGCCCCTTCTTT", "binding signal": "0.19 Bmut (0 = wild type, -1 = scrambled)"}]}]}
